Measurements published in PubChem BioAssay (Tox21).
Several values for one entry are separate records, joined by “and”; a condition that tells them apart may be missing. Equal entries are not always repeated. Results filed as inconclusive are left out. Entries that show only a call come without a potency. Some structures have more than one record in an assay (separate samples or runs), and their calls can disagree. Activity calls are given as the source filed them. The call rests on the fitted dose curve; in most records, active means well fitted inhibition curve with a large enough effect in the repeat runs; inconclusive means weak or mixed curves; inactive means flat fitted curve, though single readings scatter.

target: Luciferin 4-monooxygenase (Photinus pyralis) (UniProt P08659); assay: qHTS assay to identify small molecule inhibitors of firefly luciferase (AID 1224835); further: nearly all actives have a fitted effect of over 25% in size; settings: purified P. pyralis luciferase, luminescence inhibition; series mostly up to 115 µM; activity change, negative = inhibition: at the top concentration
Sequence (P08659 whole entry, looked up): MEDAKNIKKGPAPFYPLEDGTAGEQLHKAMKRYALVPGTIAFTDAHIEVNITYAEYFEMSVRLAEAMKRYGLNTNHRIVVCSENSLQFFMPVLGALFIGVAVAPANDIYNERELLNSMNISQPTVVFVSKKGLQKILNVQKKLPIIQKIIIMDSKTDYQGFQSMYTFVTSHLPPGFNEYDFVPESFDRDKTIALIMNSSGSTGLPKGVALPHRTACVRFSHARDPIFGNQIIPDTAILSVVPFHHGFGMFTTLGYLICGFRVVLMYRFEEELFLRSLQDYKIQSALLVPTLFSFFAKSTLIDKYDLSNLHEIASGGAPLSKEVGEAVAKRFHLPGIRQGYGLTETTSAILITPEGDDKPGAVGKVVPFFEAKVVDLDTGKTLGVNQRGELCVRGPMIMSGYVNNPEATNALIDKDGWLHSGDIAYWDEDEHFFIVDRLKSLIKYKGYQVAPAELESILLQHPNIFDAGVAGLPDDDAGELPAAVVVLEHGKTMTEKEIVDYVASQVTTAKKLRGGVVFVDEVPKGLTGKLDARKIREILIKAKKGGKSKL
Source text: U.S. Tox21 Program National Center for Advancing Translational Sciences [NCATS] NIH Chemical Genomics Center [NCGC] U.S. Environmental Protection Agency [EPA] National Institutes of Environmental Health Sciences [NIEHS] National Toxicology Program [NTP] U.S. Food and Drug Administration [FDA] Tox21 Assay Overview: Firefly (Photinus pyralis) luciferase is one of the most commonly used transcriptional reporters. Firefly luciferase reporter-gene assays are generally considered one of the most sensitive assay types (Wood, 1995; Wood, 1998). However, it was initially observed, in 1991, by Thompson et al., that compounds that resemble the substrates of firefly luciferase (FLuc) can act as competitive inhibitors of the enzyme, and that these compounds, upon interaction with luciferase in the cell, can actually stabilize the protein and increase its half-life. Previous profiling work by other groups to determine the prevalence of compounds that affect FLuc enzymatic activity (PubChem AID 411) identified that ~3% of the MLSMR library (then at ~72K) inhibited FLuc. […] Thus the Tox21 10K library is profiled for activity against FLuc using a biochemical assay of purified FLuc and KM concentrations of FLuc substrates (D-luciferin and ATP).
These assay plates were then treated with 23nL of compound or DMSO using a Kalypsys pin tool, which allows for delivery of a 6-point interplate titration of each compound to the assay plate (quantitative HTS.) 1 uL of firefly luciferase mix (containing 50 mM Tris acetate, pH 7.6, 0.04 uM P. pyralis luciferase, 0.01% Tween, 0.05% BSA and dH2O) was then delivered by FRD to each well. Luciferase activity was then measured using a ViewLux CCD imager.

Question: How did the Potency turn out when `CC(C)CON=O` was run?
Answer: The Potency was “inactive”.

Question: For `O=C(O)CF`, which Potency is on record?
Answer: Its Potency is “inactive”.

Question: With `NN=C(N)N` as the molecule, how does the Potency read?
Answer: Its Potency is “inactive”.

Question: For `N#CC(c1ccccc1)c1ccccc1`, which Potency is on record?
Answer: Its Potency is “inactive”.

Question: Which “activity change, negative = inhibition” value does the source give for `O=[N+]([O-])c1ccc(Nc2ccccc2)cc1` here?
Answer: Its value is -12.5% (inactive).

Question: For `OCCOCCO`, which Potency is on record?
Answer: Its Potency is “inactive”.

Question: With `CCCCCCCCCC(CC)c1ccc(S(=O)(=O)O)cc1` (stereo not given) as the molecule, how does the Potency read?
Answer: The Potency was “inactive”.

Question: For `C=C(C)C#N`, which Potency is on record?
Answer: The Potency was “inactive”.

Question: With `CCOC(=O)c1ccccc1N` as the molecule, how does the Potency read?
Answer: Its Potency is “inactive”.

Question: Which Potency does the source give for `CCCCCCCC[N+](C)(CCCCCCCC)CCCCCCCC` here?
Answer: Its Potency is “inactive”.

Question: Which Potency does the source give for `CC1CC(=O)O1` (stereo not given) here?
Answer: The Potency was “inactive”.

Question: For `COP(=S)(OC)Oc1ccc(Sc2ccc(OP(=S)(OC)OC)cc2)cc1`, which Potency is on record?
Answer: Its Potency is 31.7 µM (active) and inactive.

Question: For `Clc1cccc(Cl)c1`, which Potency is on record?
Answer: The Potency was “inactive”.

Question: Which Potency does the source give for `C=CC(=O)OCC(CC)(COC(=O)C=C)COC(=O)C=C` here?
Answer: The Potency was “inactive”.

Question: Which Potency does the source give for `CCCCOCC1CO1` (stereo not given) here?
Answer: The Potency was “inactive”.

Question: For `CNC(=O)Oc1cccc2c1OC(C)(C)C2`, which Potency is on record?
Answer: The Potency was “inactive”.

Question: With `CC(C)Nc1ccc(Nc2ccccc2)cc1` as the molecule, how does the Potency read?
Answer: The Potency was 31.6 µM (active) and 35.6 µM (active).

Question: Which Potency does the source give for `C[C@]12CCC(=O)C=C1CC[C@@H]1[C@@H]2CC[C@@]2(C)[C@H]1CC[C@]2(C)O` here?
Answer: The Potency was “inactive”.

Question: Which Potency does the source give for `CC(C)=CC1C(C(=O)OCc2cccc(Oc3ccccc3)c2)C1(C)C` (stereo not given) here?
Answer: The Potency was “inactive”.

Question: For `CCC/C=N/O`, which Potency is on record?
Answer: Its Potency is “inactive”.

Question: For `CCCCOC(=O)COC(=O)c1ccccc1C(=O)OCCCC`, which Potency is on record?
Answer: Its Potency is 12.6 µM (active) and 35.6 µM (active).

Question: With `CC(C)(O)C#N` as the molecule, how does the Potency read?
Answer: The Potency was “inactive”.

Question: For `O=C(O)c1nn(Cc2ccc(Cl)cc2Cl)c2ccccc12`, which Potency is on record?
Answer: Its Potency is “inactive”.

Question: Which Potency does the source give for `CCC1(c2ccc(N)cc2)CCC(=O)NC1=O` (stereo not given) here?
Answer: Its Potency is “inactive”.

Question: Which Potency does the source give for `Clc1ccc(C(Cl)(Cl)Cl)cc1` here?
Answer: The Potency was “inactive”.

Question: With `Cc1cccc(N=Nc2ccc(N(C)C)cc2)c1` as the molecule, how does the Potency read?
Answer: Its Potency is 456 nM (active) and 894 nM (active).

Question: `CCOS(=O)(=O)OCC` was tested. Which “activity change, negative = inhibition” value did it give?
Answer: Its value is 2.99% (inactive).

Question: For `S=c1[nH]c2ccccc2[nH]1`, which “activity change, negative = inhibition” value is on record?
Answer: Its value is -5.81% (inactive).

Question: With `CC(C)(c1ccccc1)c1ccc(O)cc1` as the molecule, how does the Potency read?
Answer: Its Potency is “inactive”.

Question: Which Potency does the source give for `C[N+](C)(C)CC(=O)O` here?
Answer: Its Potency is “inactive”.

Question: For `O=[N+]([O-])c1ccc(Cl)c([N+](=O)[O-])c1`, which Potency is on record?
Answer: Its Potency is “inactive”.

Question: Which Potency does the source give for `CCNCC` here?
Answer: The Potency was “inactive”.

Question: With `O=C1CCCO1` as the molecule, how does the Potency read?
Answer: The Potency was “inactive”.

Question: Which “activity change, negative = inhibition” value does the source give for `Oc1ccc(Cl)cc1Cc1ccccc1` here?
Answer: Its value is -8.72% [at 52.9 µM] (inactive).

Question: How did the Potency turn out when `CCOP(=S)(OCC)SCSC(C)(C)C` was run?
Answer: The Potency was “inactive”.

Question: For `N#Cc1cccnc1`, which Potency is on record?
Answer: The Potency was “inactive”.

Question: Which Potency does the source give for `CN(C)P(=O)(N(C)C)N(C)C` here?
Answer: The Potency was “inactive”.

Question: With `N#Cc1nn(-c2c(Cl)cc(C(F)(F)F)cc2Cl)c(N)c1S(=O)C(F)(F)F` (stereo not given) as the molecule, how does the Potency read?
Answer: Its Potency is “inactive”.

Question: Which Potency does the source give for `CCCCC(C#N)(Cn1cncn1)c1ccc(Cl)cc1` (stereo not given) here?
Answer: Its Potency is “inactive”.

Question: With `CCCCOCCOC(C)=O` as the molecule, how does the Potency read?
Answer: Its Potency is “inactive”.
